NPC1 prom act: qHTS Assay for NPC1 Promoter Activators | AID 485313, 2010 | 320,000 compounds, 2.4% hits | Potency, µM (highest dose often 9.22 µM), for the others: at the top dose activation, hits mostly activators | Huh7 NPC1 promoter luciferase reporter, 24 h; note: % of control where 0% means no effect; nearly all actives have a fitted effect of over 60% in size
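In 1536-well qHTS, Huh7 cells harboring an NPC1 promoter–luciferase construct received compound for 24 h; activation was quantified by luminescence following luciferase reagent addition.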
FLuc counter: qHTS profiling assay for firefly luciferase inhibitor/activator using purifed enzyme and Km concentrations of substrates (counterscreen for miR-21 project); Luciferin 4-monooxygenase (Photinus pyralis), P08659; purified FLuc, Km substrates, luminescence inhibition; Potency, µM (highest dose often 57.5 µM), without a hit: at the highest dose activity change, negative = inhibition, usual class: inhibitors; 360,000 compounds, 6.9% hits; AID 588342, 2011;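 note: plate controls were vehicle for no effect and reference inhibitor for full effect; nearly all actives have a fitted effect of over 55% in size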
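Biochemical qHTS of compounds, final roughly 60 µM downward over six points, against 10 nM purified firefly luciferase using Km concentrations of substrates (10 uM D-luciferin, 10 uM ATP) in Tris acetate pH 7.5 buffer; luminescence output.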
ELG1 genotox: qHTS screen for small molecules that induce genotoxicity in human embryonic kidney (HEK293T) cells expressing luciferase-tagged ELG1; HEK293T ELG1-luciferase reporter, luminescence, 16 h; Potency, µM (series often up to 46 µM), for the others: at the top dose activity change, positive = activation, hits mostly activators; 330,000 compounds, 1.3% hits; note: % of control where 0% means no effect; nearly all actives have a fitted effect of over 60% in size
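Reporter readout depends on ELG1 protein level, which increases with genetic stress. After 16 hr compound exposure at 37 °C, luciferase activity was quantified using ONE-Glo.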
SMN2 splice up: qHTS Assay for Enhancers of SMN2 Splice Variant Expression. HEK293 SMN2-luciferase splicing reporter, luminescence, 30-36 h. Potency, µM (series often up to 46.1 µM), inactives show at the top dose activity change, positive = activation, actives largely listed as activators. 210,000 compounds, 2.8% hits. AID 1458, 2008; note: % of control where 0% means no effect; nearly all actives have a fitted effect of over 55% in size
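HEK293 cells carry an SMN2 minigene-luciferase reporter in which exon 7 inclusion puts luciferase in frame. Cells were seeded at 2000 cells/well, attached for 10-12 hours, then exposed to compounds for 30-36 hours at 37C before ONE-Glo luminescence.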
ELG1 DNA repair: qHTS screen for small molecules that inhibit ELG1-dependent DNA repair in human embryonic kidney (HEK293T) cells expressing luciferase-tagged ELG1; HEK293T ELG1-luciferase reporter, luminescence, 16 h; DNA damage induced by 5-fluorouridine; Potency, µM (doses to about 46.1 µM), for inactives: top-dose activity change, negative = inhibition, actives largely listed as inhibitors; 330,000 compounds, 2.3% hits; AID 504467, 2011; note: % is set by controls: 0 for no effect and ±100 for the full control effect; nearly all actives have a fitted effect of over 55% in size
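Luminescence from the luciferase reporter, measured 30 min after ONE-Glo reagent at room temperature, was the read-out. Beforehand, 2,000 cells per well were exposed for 16 hr at 37 °C to 5-fluorouridine together with compound or vehicle.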
Rab9 promoter act: qHTS Assay for Rab9 Promoter Activators; Huh7 Rab9 promoter-luciferase reporter, luminescence, 24 h; Potency, µM (top dose mostly 9.22 µM), for inactives: at the highest dose activation, negative = inhibition, most hits filed as activators; 320,000 compounds, 2.8% hits; AID 485297, 2010; note: % of control where 0% means no effect; nearly all actives have a fitted effect of over 60% in size
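Huh7 cells stably carrying a Rab9 promoter-luciferase reporter, 1500 cells per well in OP-MEM I with 10% FBS, treated with compound 24 hours at 37C. Luciferase activity read by luminescence after 10 minutes with Amplite reagent.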
ELG1 FLuc counter: qHTS screen for small molecules that inhibit ELG1-dependent DNA repair: Hit Confirmation in Cell-Based Luciferin Assay. shares compounds with ELG1 DNA repair. cell-free firefly luciferase luminescence counter-screen, ViewLux. Potency, µM (titrated, usually from 46.1 µM), inactives show at the highest dose activity change, negative = inhibition, actives largely listed as inhibitors. 350 compounds, 3% hits; note: % is set by controls: 0 for no effect and ±100 for the full control effect
ELG1-Luc inh: HTS assay for small molecules that inhibit ELG1-dependent DNA repair in human embryonic kidney (HEK293T) cells expressing luciferase-tagged ELG1: Hit Confirmation; AID 624248, 2012; shares compounds with ELG1 DNA repair; HEK293T ELG1-luciferase levels, luminescence; cells co-treated with 5-fluorouridine; 670 compounds, 68% hits; Potency, µM (doses to about 46.1 µM), without a hit: at the highest dose activity change, negative = inhibition, hits mostly inhibitors; note: % is set by controls: 0 for no effect and ±100 for the full control effect; nearly all actives have a fitted effect of over 55% in size
Target sequence (Q96QE3 whole entry, looked up): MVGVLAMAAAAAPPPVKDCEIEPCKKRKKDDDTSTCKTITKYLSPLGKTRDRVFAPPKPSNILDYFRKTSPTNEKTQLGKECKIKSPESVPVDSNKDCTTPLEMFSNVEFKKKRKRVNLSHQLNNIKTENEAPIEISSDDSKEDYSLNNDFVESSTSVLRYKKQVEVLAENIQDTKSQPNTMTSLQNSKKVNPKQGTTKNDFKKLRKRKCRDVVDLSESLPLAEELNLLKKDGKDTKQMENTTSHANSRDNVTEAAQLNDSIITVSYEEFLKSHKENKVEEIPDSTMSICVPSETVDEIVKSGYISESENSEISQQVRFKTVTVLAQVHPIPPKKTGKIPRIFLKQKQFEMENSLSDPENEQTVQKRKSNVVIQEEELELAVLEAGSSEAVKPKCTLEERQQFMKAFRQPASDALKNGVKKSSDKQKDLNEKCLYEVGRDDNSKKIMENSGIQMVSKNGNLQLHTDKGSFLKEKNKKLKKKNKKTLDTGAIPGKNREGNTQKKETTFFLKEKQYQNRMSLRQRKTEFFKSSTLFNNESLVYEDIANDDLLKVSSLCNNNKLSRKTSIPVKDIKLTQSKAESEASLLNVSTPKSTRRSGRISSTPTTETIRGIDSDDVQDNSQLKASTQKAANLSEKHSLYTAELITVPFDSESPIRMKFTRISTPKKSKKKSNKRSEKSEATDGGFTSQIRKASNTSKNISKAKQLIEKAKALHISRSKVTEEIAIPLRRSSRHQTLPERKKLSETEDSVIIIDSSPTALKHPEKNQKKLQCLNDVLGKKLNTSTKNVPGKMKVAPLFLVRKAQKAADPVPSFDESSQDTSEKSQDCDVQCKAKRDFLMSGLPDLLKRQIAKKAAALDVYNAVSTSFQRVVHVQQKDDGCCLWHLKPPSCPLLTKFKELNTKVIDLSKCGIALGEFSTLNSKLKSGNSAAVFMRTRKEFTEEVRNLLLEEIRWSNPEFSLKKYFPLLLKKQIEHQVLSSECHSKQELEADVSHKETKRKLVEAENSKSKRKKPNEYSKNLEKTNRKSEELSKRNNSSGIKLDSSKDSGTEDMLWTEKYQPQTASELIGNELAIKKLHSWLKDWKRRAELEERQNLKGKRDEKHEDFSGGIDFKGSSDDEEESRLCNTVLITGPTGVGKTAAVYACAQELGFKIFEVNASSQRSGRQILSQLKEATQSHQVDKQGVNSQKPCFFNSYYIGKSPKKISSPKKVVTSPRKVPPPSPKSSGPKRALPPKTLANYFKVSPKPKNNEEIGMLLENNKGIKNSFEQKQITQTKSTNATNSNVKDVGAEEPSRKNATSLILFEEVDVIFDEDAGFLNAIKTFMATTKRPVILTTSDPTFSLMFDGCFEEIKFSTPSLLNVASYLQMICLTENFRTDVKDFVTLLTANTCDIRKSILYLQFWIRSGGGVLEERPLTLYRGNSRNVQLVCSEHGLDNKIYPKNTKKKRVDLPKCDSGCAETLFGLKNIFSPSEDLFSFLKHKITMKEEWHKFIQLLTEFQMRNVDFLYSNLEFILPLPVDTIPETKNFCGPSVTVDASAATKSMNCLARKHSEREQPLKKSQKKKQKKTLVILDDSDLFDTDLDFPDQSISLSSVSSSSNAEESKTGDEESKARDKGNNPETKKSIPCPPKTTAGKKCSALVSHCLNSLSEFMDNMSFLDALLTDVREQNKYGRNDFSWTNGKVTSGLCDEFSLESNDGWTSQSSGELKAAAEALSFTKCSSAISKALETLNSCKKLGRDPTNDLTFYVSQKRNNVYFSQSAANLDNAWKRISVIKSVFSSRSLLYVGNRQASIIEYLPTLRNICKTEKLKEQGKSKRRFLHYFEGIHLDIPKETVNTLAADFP
ELG1 MMS Luc: inhibits ELG1-dependent repair under MMS stimulation in HEK293T cells | AID 624249 | shares compounds with ELG1 DNA repair | HEK293T luciferase-tagged ELG1 level, MMS stimulated | 670 compounds, 53% hits | Potency, µM (top dose mostly 46.1 µM), for the others: at the top dose activity change, negative = inhibition, actives largely listed as inhibitors; note: % is set by controls: 0 for no effect and ±100 for the full control effect; nearly all actives have a fitted effect of over 60% in size
ELG1 5-FU: qHTS screen for small molecules that inhibit ELG1-dependent DNA repair: Hit Confirmation with 5FU Viability | Potency, µM (series often up to 46.1 µM), without a hit: top-dose activity change, negative = viability loss, hits mostly cytotoxic | shares compounds with ELG1 DNA repair | 670 tested, under 10 active | AID 624250, 2012 | cell viability with 5-FU, ELG1-dependent repair;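 note: ELG1-luc HEK293T cells cotreated with 5-fluorouridine at 10 µM final; viability measured 16 h after compound addition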
ELG1 MMS cell: qHTS screen for small molecules that inhibit ELG1-dependent DNA repair: Hit Confirmation with MMS Viability. Potency, µM (highest dose often 46.1 µM), inactives show at the top dose activity change, negative = viability loss, most hits filed as cytotoxic. 670 compounds, 33% hits. AID 624251, 2012. Cell viability with MMS, ELG1-dependent DNA repair. shares compounds with ELG1 DNA repair;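 note: ELG1-luc HEK293T cells co-treated with 10 µM MMS; viability read 16 h after compound addition; % is set by controls: 0 for no effect and ±100 for the full control effect; nearly all actives have a fitted effect of over 60% in size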
ELG1 unstim viab: qHTS screen for small molecules that inhibit ELG1-dependent DNA repair: Hit Confirmation with Unstimulated Viability Assay. Potency, µM (top dose mostly 45.9 µM), without a hit: at the top dose activity change, negative = loss of viability, actives largely listed as cytotoxic. AID 624252, 2012. shares compounds with ELG1 DNA repair. cell viability counter-screen, unstimulated, luminescence. 900 compounds, 8% hits;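 note: compound exposure lasted 16 hours before reading; % is set by controls: 0 for no effect and ±100 for the full control effect; nearly all actives have a fitted effect of over 55% in size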
FLuc enzyme: qHTS screen for small molecules that inhibit ELG1-dependent DNA repair: Hit Confirmation in Biochemical Luciferin Assay. purified firefly luciferase, luminescence counter-screen. Potency, µM (highest dose often 57.5 µM), for the others: at the top dose activity, negative = inhibition, most hits filed as inhibitors. shares compounds with ELG1 DNA repair. 350 compounds, 10% hits; note: % is set by controls: 0 for no effect and ±100 for the full control effect
The depositor's hits bear a star; ? = inconclusive; · = no result shown; [ ] = dose if it differs, or a comment. Most compounds without a hit are left out; they make up all but 9.4% or so of the library. Calls come from the whole dose curve; as a rule, active = well fitted curve in the direction sought with a large enough effect; inconclusive = small, poorly fitted or top-dose-only effect, or another doubt; inactive = no such curve, though single readings can be large; an effect the other way counts as inactive or inconclusive. Potency is the fitted concentration of half-maximal effect.

SMILES	NPC1 prom act	FLuc counter	ELG1 genotox	SMN2 splice up	ELG1 DNA repair	Rab9 promoter act	ELG1-Luc inh	ELG1 MMS Luc	ELG1 5-FU	ELG1 MMS cell	ELG1 unstim viab	others
O=C(Nc1ccncc1)c1cccn(Cc2ccccc2)c1=O	-27%	-14%	1%	-75%	3.3µM*	-29%	8%	2.2µM*	2%	2.5µM*	?
CO/C1=C\C(C)=C\[C@@H](C)[C@@H](O)[C@H](C)C/C(C)=C/C=C/[C@H](OC)[C@H]([C@@H](C)[C@@H](O)[C@H](C)[C@H]2C[C@@H](O)[C@H](C)[C@@H](C(C)C)O2)OC1=O	·	·	·	-59%	·	·	-3%	-19%	-8%	?	?	ELG1 FLuc counter=5%;FLuc enzyme=-1%
CN1C(=O)C(=Cc2ccc(Sc3ccccc3)o2)C(=O)N(C)C1=O	-3%	?	13%	-2%	7%	-5%	·	·	·	·	·
CC(=O)OC1CCC23C(=O)OC45CCC(C6=CC(=O)OC6)C4(C)CCC2C5CCC3(O)C1 (configuration not stated)	·	·	·	·	·	·	1.3µM*	0.63µM*	?	1.3µM*	0.44µM*
C[C@@H]1O[C@@H](O[C@H]2CC[C@]3(C=O)C4CC[C@]5(C)[C@@H](C6=CC(=O)OC6)CC[C@]5(O)[C@@H]4CC[C@]3(O)C2)[C@H](O)[C@H](O)[C@H]1O (some centres not stated)	·	·	·	-87%	·	·	·	·	·	·	·
COc1ccc(C(=O)CC2(CC(=O)c3ccc(OC)cc3)C(=O)N(C)C(=O)N(C)C2=O)cc1	0%	3%	7%	6%	1.6µM*	-1%	0.5µM*	3%	?	1%	-4%
CC1(C)[C@@H]2CC[C@]1(C)CN(CCC[N+](C)(C)C)C2	·	·	·	-1%[9.22 µM]	·	·	·	·	·	·	·
C=CCN1C(=O)/C(=C/c2ccc(Br)s2)C(=O)NC1=S	-8%	?	?	·	11%	-5%	·	·	·	·	·
Cc1cc(C=C2C(=O)NC(=O)NC2=O)c(C)n1-c1cccnc1	2%	?	3%	·	-2%	0%	·	·	·	·	·
COc1cc2c(c(OC)c1OC)-c1ccc(O)c(=O)cc1C(NC(C)=O)CC2 (configuration not stated)	-11%	-2%	?	-17%	?	-27%	·	·	·	·	-5%	ELG1 FLuc counter=22%;FLuc enzyme=1%
CC(C)CN(CC(C)C)c1ccc(C=C2C(=O)NC(=S)NC2=O)cc1[N+](=O)[O-]	10%	-12%	-3%	-9%	7%	4%	·	·	·	·	·
FC(F)(F)c1nc2ccc(SSc3ccc4nc(C(F)(F)F)[nH]c4c3)cc2[nH]1	·	·	·	-10%[9.22 µM]	·	·	·	·	·	·	·
O=C1NC(=O)C(=Cc2ccc(-c3ccc(S(=O)(=O)N4CCOCC4)cc3)o2)C(=O)N1	-1%	?	11%	·	?	2%	·	·	·	·	·
CC(=O)O[C@H]1C[C@@H](O[C@@H]2[C@H](C)O[C@H](O[C@@H]3[C@H](C)O[C@H](O[C@@H]4CC[C@@]5(C)[C@@H](CC[C@]6(C)[C@]5(C)C[C@H](O)[C@]5(C)[C@@H](C7=CC(=O)OC7)CC[C@@]56O)C4)C[C@@H]3O)C[C@@H]2O)O[C@@H](C)[C@H]1O[C@H]1O[C@@H](CO)[C@@H](O)[C@@H](O)[C@@H]1O	·	·	·	-58%[20.6 µM]	·	·	1.1µM*	0.6µM*	?	1.7µM*	?	ELG1 FLuc counter=?;FLuc enzyme=3%[35.2 µM]
Nc1c(C(=O)Nc2ccc([As](=O)(O)O)cc2)cnc2nnnn12	·	·	·	-4%[9.22 µM]	·	·	·	·	·	·	·
CC(=O)OCC1=C[C@H]2[C@@H]3C(C)(C)[C@]3(OC(=O)Cc3ccccc3)C[C@@H](C)[C@]2(O)[C@@H]2C=C(C)C(=O)[C@@]2(O)C1	·	·	·	·	·	·	·	·	·	·	?
COc1ccc(/C(=N/OC(C)=O)c2nccc3cc(OC)c(OC)cc23)cc1OC	-8%	-2%	0%	·	3.3µM*	-1%	?	2%	?	8%	4%
CC1O[C@@H](OC2CC[C@@]3(C=O)C4CC[C@]5(C)C(C6=CC(=O)OC6)CC[C@@]5(O)C4CC[C@]3(O)C2)C(O)C(O)C1O (some centres not stated)	·	·	·	-109%	·	·	0.32µM*	0.16µM*	?	0.28µM*	0.14µM*	ELG1 FLuc counter=?;FLuc enzyme=-8%
CCCCC(CC)COC(=O)c1ccc(C(=O)OCC(CC)CCCC)c(C(=O)OCC(CC)CCCC)c1 (configuration not stated)	·	·	·	-11%	·	·	·	·	·	·	·
CCCC(=O)O[C@@H]1[C@@H](C)[C@@]2(O)[C@@H](C=C(CO)C[C@]3(O)C(=O)C(C)=C[C@@H]23)[C@@H]2C(C)(C)[C@]12OC(=O)CCC	·	·	·	·	·	·	·	·	·	·	?
CC1OC(=O)C(C(C)C)NC(=O)C(C(C)C)OC(=O)C(C(C)C)NC(=O)C(C)OC(=O)C(C(C)C)NC(=O)C(C(C)C)OC(=O)C(C(C)C)NC(=O)C(C)OC(=O)C(C(C)C)NC(=O)C(C(C)C)OC(=O)C(C(C)C)NC1=O (configuration not stated)	·	·	·	-61%	·	·	12%	0.035µM*	?	0.079µM*	0.035µM*	ELG1 FLuc counter=?;FLuc enzyme=4%

Compound activity as filed in PubChem BioAssay.
